{"source": "the supplement of paper PMC11219838", "data": [{"tested_on": "Caenorhabditis elegans dauer (daf-2(e1370))", "assay": "proportion of mobile C. elegans dauer larvae relative to DMSO control (fraction of DMSO control); higher = more viable, less nematicidal, active = 0.63 or less; extreme values may be limits of the assay", "settings": "60 µM; 5 days; temperature: 20 °C", "procedure,_shortened": "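Compound was added by pinning to 60 µM final, giving 0.6% v/v DMSO, in 96-well plates containing about 20 C. elegans dauers per well in liquid NGM. These dauers came from synchronized larvae held on MYOB plates with E. coli OP50 for 48 h at 25 °C. Plates were sealed and shaken at 200 rpm at 20 °C for 5 days. Under a dissection microscope, the proportion of mobile worms was scored relative to DMSO wells, and two biological replicates were averaged.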", "values": [{"molecule": "O=C(CSc1nnc(-c2ccccc2Cl)o1)Nc1ccccn1", "proportion of mobile C. elegans dauer larvae": "1 (inactive)"}, {"molecule": "CCOc1ccc(-c2nc(-c3cccnc3)no2)cc1OCC", "proportion of mobile C. elegans dauer larvae": "1 (inactive)"}, {"molecule": "COc1cccc(CSc2nnc(-c3ccco3)n2C)c1", "proportion of mobile C. elegans dauer larvae": "1 (inactive)"}, {"molecule": "CCCCc1ccc(-c2nc(-c3cccnc3)no2)cc1", "proportion of mobile C. elegans dauer larvae": "1 (inactive)"}]}, {"tested_on": "Ditylenchus dipsaci", "assay": "proportion of mobile D. dipsaci (mixed stage) relative to DMSO control (fraction of DMSO control); higher = more viable, less nematicidal, active = 0.86 or less; extreme values may be limits of the assay", "settings": "60 µM; 5 days; temperature: 20 °C", "procedure,_shortened": "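Ditylenchus dipsaci nematodes were cultured on pea plants in Gamborg B-5 agar, then extracted into water through a filter funnel, and roughly 20 worms in distilled water were placed in each well of a 96-well plate. Compound was pinned in to a final concentration of 60 µM (0.6% v/v DMSO), and the sealed plates were shaken at 200 rpm for 5 days at 20 °C. Mobile worms were counted under the microscope after 2 µL of 1 M NaOH was added. Mobility is given relative to DMSO controls as the mean of two biological replicates.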", "values": [{"molecule": "CCOc1nc(-c2ccccc2)ccc1-c1noc(-c2cccc(C)c2)n1", "proportion of mobile D. dipsaci": "1 (inactive)"}, {"molecule": "Clc1cccc(-c2nc(-c3ccncc3)no2)c1", "proportion of mobile D. dipsaci": "1 (inactive)"}, {"molecule": "Cc1c(C(=O)CSc2nnc(-c3ccccc3)o2)c2ccccc2n1C", "proportion of mobile D. dipsaci": "1 (inactive)"}, {"molecule": "COc1ccccc1-c1nc(-c2ccc(Cl)cc2Cl)no1", "proportion of mobile D. dipsaci": "1 (inactive)"}, {"molecule": "COc1ccccc1-c1nc(-c2ccc(C)cc2)no1", "proportion of mobile D. dipsaci": "1 (inactive)"}, {"molecule": "CCN(C(=O)CSc1nnc(-c2ccncc2)o1)c1ccccc1", "proportion of mobile D. dipsaci": "1 (inactive)"}, {"molecule": "Cc1ccc(OCc2nc(-c3ccncc3)no2)cc1C", "proportion of mobile D. dipsaci": "1 (inactive)"}, {"molecule": "c1ccc(-c2noc(-c3cccs3)n2)cc1", "note": "[tioxazafen]", "proportion of mobile D. dipsaci": "1 (inactive)"}, {"molecule": "O=C(Nc1cccc(-c2noc(-c3cccnc3)n2)c1)c1cccs1", "proportion of mobile D. dipsaci": "1 (inactive)"}, {"molecule": "COc1ccc(-c2noc(COc3ccc(C)cc3Br)n2)cc1", "proportion of mobile D. dipsaci": "1 (inactive)"}, {"molecule": "O=C(CSc1nnc(-c2ccco2)o1)Nc1ccccc1F", "proportion of mobile D. dipsaci": "1 (inactive)"}, {"molecule": "Brc1ccc(-c2noc(-c3cccs3)n2)o1", "proportion of mobile D. dipsaci": "1 (inactive)"}, {"molecule": "COc1ccccc1CC(=O)Nc1ccc(-c2noc(-c3ccccc3C)n2)cc1", "proportion of mobile D. dipsaci": "1 (inactive)"}, {"molecule": "Brc1ccc(-c2noc(-c3ccco3)n2)cc1", "proportion of mobile D. dipsaci": "0.875 (inactive)"}, {"molecule": "Cc1ccccc1-c1noc(-c2ccc(F)cc2)n1", "proportion of mobile D. dipsaci": "1 (inactive)"}, {"molecule": "Cc1ccc(OCc2nc(-c3ccc(Cl)cc3)no2)cc1C", "proportion of mobile D. dipsaci": "1 (inactive)"}, {"molecule": "Cc1ccc(-c2noc(-c3cccc(Br)c3)n2)cc1", "proportion of mobile D. dipsaci": "1 (inactive)"}, {"molecule": "Clc1cc(Cl)c(OCc2nc(-c3ccncc3)no2)cc1Cl", "proportion of mobile D. dipsaci": "1 (inactive)"}, {"molecule": "Cc1ccc(OCc2nc(-c3ccc(Br)o3)no2)cc1C", "proportion of mobile D. dipsaci": "1 (inactive)"}, {"molecule": "C=CCSc1nnc(-c2ccc(Br)cc2)o1", "proportion of mobile D. dipsaci": "0.85 (active)"}, {"molecule": "Cc1ccccc1-c1nc(-c2ccccc2Cl)no1", "proportion of mobile D. dipsaci": "1 (inactive)"}, {"molecule": "CC(C)C(=O)Nc1ccccc1-c1nc(-c2cccnc2)no1", "proportion of mobile D. dipsaci": "1 (inactive)"}, {"molecule": "Clc1ccc(CSc2nnc(-c3ccccc3)o2)c(Cl)c1", "proportion of mobile D. dipsaci": "1 (inactive)"}, {"molecule": "COC(=O)c1ccc(Cl)c(NC(=O)CSc2nnc(-c3ccc(Cl)cc3)o2)c1", "proportion of mobile D. dipsaci": "1 (inactive)"}, {"molecule": "COc1nc(-c2ccccc2)ccc1-c1noc(C(C)C)n1", "proportion of mobile D. dipsaci": "1 (inactive)"}, {"molecule": "c1ccc(COc2cccc(-c3nc(-c4ccncc4)no3)c2)cc1", "proportion of mobile D. dipsaci": "1 (inactive)"}, {"molecule": "C=CCOc1ccc(-c2nc(-c3cccnc3)no2)cc1", "proportion of mobile D. dipsaci": "0.5 (active)"}, {"molecule": "Clc1cccc(-c2nc(-c3cccnc3)no2)c1", "proportion of mobile D. dipsaci": "1 (inactive)"}, {"molecule": "O=C(CSc1nnc(-c2ccncc2)o1)Nc1ccc(Cl)cc1Cl", "proportion of mobile D. dipsaci": "1 (inactive)"}, {"molecule": "FC(F)(F)c1ccc(-c2noc(-c3ccccc3Cl)n2)cc1", "proportion of mobile D. dipsaci": "1 (inactive)"}, {"molecule": "COc1cccc(-c2noc(COc3ccccc3C)n2)c1", "proportion of mobile D. dipsaci": "1 (inactive)"}, {"molecule": "c1coc(-c2nc(-c3cccs3)no2)c1", "proportion of mobile D. dipsaci": "1 (inactive)"}, {"molecule": "Cc1cccc(-c2nc(-c3ccc(Br)cc3)no2)c1", "proportion of mobile D. dipsaci": "1 (inactive)"}, {"molecule": "CCOC(=O)c1c(NC(=O)CSc2nnc(-c3ccc(Cl)cc3)o2)sc(C(C)=O)c1C", "proportion of mobile D. dipsaci": "1 (inactive)"}, {"molecule": "O=C(CSc1nnc(-c2ccccc2Cl)o1)Nc1ccccn1", "proportion of mobile D. dipsaci": "1 (inactive)"}, {"molecule": "CCOc1ccc(-c2nc(-c3cccnc3)no2)cc1OCC", "proportion of mobile D. dipsaci": "1 (inactive)"}, {"molecule": "COc1cccc(CSc2nnc(-c3ccco3)n2C)c1", "proportion of mobile D. dipsaci": "1 (inactive)"}, {"molecule": "CCCCc1ccc(-c2nc(-c3cccnc3)no2)cc1", "proportion of mobile D. dipsaci": "1 (inactive)"}]}]}
